Reference: PubChem BioAssay (NCI)
The panel holds about 83,000 compounds, 20% with a hit somewhere; the sample as a whole holds those more often.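 Interpretation: 100, growth as untreated; towards 0, rising growth inhibition; 0, no net growth; 0 to -100, cell death. Compounds scoring below 10 were considered active.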 The source made the active and inactive calls.

How the values were obtained:
Experiment in all cases: NCI-60 one-dose screen, 48 h (100 = growth as untreated, 0 = no growth, -100 = all killed)
Settings in all cases: 10 µM unless noted
NCI-H23 lung = test system: NCI-H23 lung
NCI-H226 lung = test system: NCI-H226 lung
NCI-H322M lung = test system: NCI-H322M lung
HOP-62 NSCLC = test system: HOP-62 NSCLC
NCI-H460 lung = test system: NCI-H460 lung
HOP-92 NSCLC = test system: HOP-92 NSCLC
NCI-H522 lung = test system: NCI-H522 lung
A549/ATCC NSCLC = test system: A549/ATCC NSCLC
786-0 renal = test system: 786-0 renal
COLO 205 colon = test system: COLO 205 colon
DU-145 prostate = test system: DU-145 prostate
K-562 leukemia = test system: K-562 leukemia
MALME-3M melanoma = test system: MALME-3M melanoma
MDA-MB-231 breast = test system: MDA-MB-231 breast
RXF 393 renal = test system: RXF 393 renal
SF-268 CNS = test system: SF-268 CNS
SF-295 CNS = test system: SF-295 CNS
SF-539 CNS = test system: SF-539 CNS
UACC-257 melanoma = test system: UACC-257 melanoma
M14 melanoma = test system: M14 melanoma

Measured: growth

CCCCCCCCCc1ccc(C(=O)Nc2cc(C)ccc2C(=O)OC)cc1
inactive: NCI-H23 lung 102% | NCI-H226 lung 98.9% | NCI-H322M lung 112% | HOP-62 NSCLC 107% | NCI-H460 lung 115% | HOP-92 NSCLC 61.6% | NCI-H522 lung 101% | A549/ATCC NSCLC 114% | 786-0 renal 101% | COLO 205 colon 131% | DU-145 prostate 119% | K-562 leukemia 98.8% | MALME-3M melanoma 99.8% | MDA-MB-231 breast 103% | RXF 393 renal 117% | SF-268 CNS 116% | SF-295 CNS 103% | SF-539 CNS 112% | UACC-257 melanoma 106% | M14 melanoma 105%

O=C1NC(=S)/C(=C/c2cn(-c3ccccc3)nc2-c2ccccc2)S1
active: NCI-H460 lung 9.19% | NCI-H522 lung -9.92% | RXF 393 renal 9.95% | UACC-257 melanoma 6.05%
inactive: NCI-H23 lung 12.5% | NCI-H226 lung 34.1% | NCI-H322M lung 31.7% | HOP-62 NSCLC 72.6% | HOP-92 NSCLC 13.7% | A549/ATCC NSCLC 17.7% | 786-0 renal 20.8% | COLO 205 colon 33.2% | DU-145 prostate 34.4% | K-562 leukemia 22.2% | MALME-3M melanoma 10.4% | MDA-MB-231 breast 39.5% | SF-268 CNS 36.4% | SF-295 CNS 17% | SF-539 CNS 22.5% | M14 melanoma 25%

O=C(CSc1nc2c(c(=O)[nH]1)CCCC2)Nc1ccccc1C(=O)O
inactive: NCI-H23 lung 99.9% | NCI-H226 lung 101% | NCI-H322M lung 102% | HOP-62 NSCLC 104% | NCI-H460 lung 120% | HOP-92 NSCLC 117% | NCI-H522 lung 83.8% | A549/ATCC NSCLC 103% | 786-0 renal 103% | COLO 205 colon 124% | DU-145 prostate 110% | K-562 leukemia 95.8% | MALME-3M melanoma 96.7% | MDA-MB-231 breast 109% | RXF 393 renal 108% | SF-268 CNS 106% | SF-295 CNS 100% | SF-539 CNS 97.9% | UACC-257 melanoma 109% | M14 melanoma 108%

COc1ccc2c(c1)c(-c1cc(N)n3nc(-c4c[nH]c5ccccc45)cc3n1)cn2C
active: NCI-H23 lung -69.9% | NCI-H226 lung -33.1% | NCI-H322M lung -53.5% | HOP-62 NSCLC -71.5% | NCI-H460 lung -69.7% | HOP-92 NSCLC -66.7% | NCI-H522 lung -70.4% | A549/ATCC NSCLC -88.1% | 786-0 renal -84.5% | COLO 205 colon -83.9% | DU-145 prostate -46.6% | K-562 leukemia 1.75% | MALME-3M melanoma -89.9% | MDA-MB-231 breast -75.7% | RXF 393 renal -79% | SF-268 CNS -41.1% | SF-295 CNS -76.9% | SF-539 CNS -97.1% | UACC-257 melanoma -89.6% | M14 melanoma -71.2%

NS(=O)(=O)c1ccc(N2N=C(c3ccc(NC(=O)Nc4ccccc4)cc3)CC2c2ccc(Br)cc2)cc1 (stereo not given)
active: NCI-H23 lung -95.2% | NCI-H226 lung -84.2% | NCI-H322M lung -87.3% | HOP-62 NSCLC -70.3% | NCI-H460 lung -83.9% | HOP-92 NSCLC -87% | NCI-H522 lung -79.7% | A549/ATCC NSCLC -57.7% | 786-0 renal -85.7% | COLO 205 colon -53.5% | DU-145 prostate -7.86% | MALME-3M melanoma -97.1% | MDA-MB-231 breast -94.8% | RXF 393 renal -96.4% | SF-268 CNS -29.7% | SF-295 CNS -64.9% | SF-539 CNS -99.2% | UACC-257 melanoma -16.8% | M14 melanoma -69.2%
inactive: K-562 leukemia 16.7%

COC(=O)c1ccc(-c2c(-c3ccccc3)c(F)c3oc(C(=O)OC)c(N)c3c2-c2ccccc2)cc1
inactive: NCI-H23 lung 87% | NCI-H226 lung 100% | NCI-H322M lung 97.1% | HOP-62 NSCLC 94% | NCI-H460 lung 99.7% | HOP-92 NSCLC 85.1% | NCI-H522 lung 83.4% | A549/ATCC NSCLC 98.9% | 786-0 renal 103% | COLO 205 colon 99.7% | DU-145 prostate 104% | K-562 leukemia 85.1% | MALME-3M melanoma 99.9% | MDA-MB-231 breast 99.3% | RXF 393 renal 95.6% | SF-268 CNS 91.6% | SF-295 CNS 89.7% | SF-539 CNS 90% | UACC-257 melanoma 111% | M14 melanoma 98.2%

Cc1ccc(N=Nc2c(N)nn3c(-c4cc5cc(Br)ccc5oc4=O)ccnc23)cc1
inactive: NCI-H23 lung 21.7% | NCI-H322M lung 83.6% | HOP-62 NSCLC 47.7% | NCI-H460 lung 34.9% | HOP-92 NSCLC 73.6% | NCI-H522 lung 11.7% | A549/ATCC NSCLC 113% | 786-0 renal 56.8% | COLO 205 colon 100% | DU-145 prostate 52.8% | K-562 leukemia 64.4% | MALME-3M melanoma 82% | SF-268 CNS 16% | SF-295 CNS 49% | UACC-257 melanoma 121% | M14 melanoma 65.1%
active: NCI-H226 lung -26.3% | MDA-MB-231 breast -11.1% | RXF 393 renal -3.16% | SF-539 CNS -46.5%

CC(C)(C)OC(=O)N1CCC2(CC1)Oc1ccccc1[C@H]1CC(c3ccc(Br)cc3)=NN12
inactive: NCI-H23 lung 80.9% | NCI-H226 lung 79% | NCI-H322M lung 86.6% | HOP-62 NSCLC 77% | NCI-H460 lung 66.6% | HOP-92 NSCLC 67.5% | NCI-H522 lung 74.4% | A549/ATCC NSCLC 67.4% | 786-0 renal 76.8% | COLO 205 colon 101% | DU-145 prostate 93.1% | K-562 leukemia 36.1% | MALME-3M melanoma 90% | MDA-MB-231 breast 63% | RXF 393 renal 86.2% | SF-268 CNS 55.9% | SF-295 CNS 52.5% | SF-539 CNS 88.8% | UACC-257 melanoma 99.3% | M14 melanoma 87.3%

S=C(Nc1ccccc1)Nc1ccc(OCc2nc3ccc(Cl)cc3[nH]2)cc1
inactive: NCI-H23 lung 88% | NCI-H226 lung 97.5% | NCI-H322M lung 89.5% | HOP-62 NSCLC 90.4% | NCI-H460 lung 88.2% | HOP-92 NSCLC 115% | NCI-H522 lung 61.1% | A549/ATCC NSCLC 88.2% | 786-0 renal 94.5% | COLO 205 colon 114% | DU-145 prostate 96.4% | K-562 leukemia 30.9% | MALME-3M melanoma 92.4% | MDA-MB-231 breast 80% | RXF 393 renal 85.1% | SF-268 CNS 92.1% | SF-295 CNS 93.7% | SF-539 CNS 88.8% | UACC-257 melanoma 105% | M14 melanoma 85%

COc1cccc(NC(=O)c2ccc(NC(=O)CCl)s2)c1
inactive: NCI-H23 lung 11.9% | NCI-H226 lung 61.5% | NCI-H322M lung 101% | HOP-62 NSCLC 64.2% | NCI-H460 lung 12.1% | HOP-92 NSCLC 85.9% | A549/ATCC NSCLC 39.7% | COLO 205 colon 40.2% | DU-145 prostate 88.1% | MALME-3M melanoma 45.5% | RXF 393 renal 56.9% | SF-268 CNS 45.7% | SF-295 CNS 65.4% | SF-539 CNS 38.4% | UACC-257 melanoma 27.7% | M14 melanoma 14.2%
active: NCI-H522 lung -79.7% | 786-0 renal -86.8% | K-562 leukemia 4.03% | MDA-MB-231 breast -26.5%

CCCSc1nnc(-c2c(C)nc3sccn23)o1
inactive: NCI-H23 lung 90.5% | NCI-H226 lung 66.6% | NCI-H322M lung 73.9% | HOP-62 NSCLC 112% | NCI-H460 lung 97.9% | HOP-92 NSCLC 73.8% | NCI-H522 lung 98.7% | A549/ATCC NSCLC 98.2% | 786-0 renal 92.8% | COLO 205 colon 118% | DU-145 prostate 96.7% | K-562 leukemia 88.4% | MALME-3M melanoma 104% | MDA-MB-231 breast 74.6% | RXF 393 renal 82.9% | SF-268 CNS 89.1% | SF-295 CNS 87.1% | SF-539 CNS 90.9% | UACC-257 melanoma 93.6% | M14 melanoma 99.6%

COc1ccc(N=Nc2c(N)nn3c(N)c(C#N)c(-c4ccccc4)nc23)cc1
active: NCI-H226 lung 0.868% | HOP-62 NSCLC -1.62% | HOP-92 NSCLC -9.66% | NCI-H522 lung -4.5% | MDA-MB-231 breast 9.1% | RXF 393 renal 8.34% | SF-539 CNS -3.46%
inactive: NCI-H23 lung 32.3% | NCI-H322M lung 45.7% | NCI-H460 lung 16.1% | A549/ATCC NSCLC 53.1% | 786-0 renal 13.8% | COLO 205 colon 80.8% | DU-145 prostate 24.4% | K-562 leukemia 71.8% | MALME-3M melanoma 28.5% | SF-268 CNS 11.6% | SF-295 CNS 39.4% | UACC-257 melanoma 71% | M14 melanoma 74.2%

COc1ccc(N=Nc2c(N)nn3c(-c4cc5ccccc5oc4=O)ccnc23)cc1
inactive: NCI-H23 lung 36.6% | NCI-H322M lung 63.4% | HOP-62 NSCLC 14.7% | NCI-H460 lung 17.2% | HOP-92 NSCLC 34.3% | NCI-H522 lung 72.7% | A549/ATCC NSCLC 59.4% | 786-0 renal 15.6% | COLO 205 colon 63.9% | DU-145 prostate 61.9% | K-562 leukemia 51.5% | MALME-3M melanoma 49.3% | RXF 393 renal 10.1% | SF-268 CNS 57.8% | SF-295 CNS 34.5% | SF-539 CNS 15.2% | UACC-257 melanoma 88.4% | M14 melanoma 59.5%
active: NCI-H226 lung 3.29% | MDA-MB-231 breast -3.18%

COc1cc(CNC(=O)C[C@H](C)CCC=C(C)C)ccc1OCc1cn(-c2cccc(C(F)(F)F)c2)nn1
inactive: NCI-H23 lung 79.4% | NCI-H226 lung 72.3% | NCI-H322M lung 90.1% | HOP-62 NSCLC 88.8% | NCI-H460 lung 14.6% | HOP-92 NSCLC 86.1% | NCI-H522 lung 83.1% | A549/ATCC NSCLC 42.6% | 786-0 renal 93% | COLO 205 colon 74.2% | DU-145 prostate 101% | K-562 leukemia 59% | MALME-3M melanoma 80.8% | MDA-MB-231 breast 87.2% | RXF 393 renal 88.3% | SF-268 CNS 83.9% | SF-295 CNS 72.9% | SF-539 CNS 16.3% | UACC-257 melanoma 104% | M14 melanoma 92.1%
